Shown are actives, neighbours in structure and some others; about 11% of the full set was active somewhere.
PLK1 PBD inh – inhibitors of human PLK1 polo-box domain binding | AID 720504 | Potency, µM, without a hit: max response, negative = inhibition, actives largely listed as inhibitors | P53350 | Plk1 PBD binding of FITC phosphopeptide, fluorescence polarization | actives 2.8% (n = 360,000); also: series mostly up to about 57 µM; % is scaled to controls: 0 for no effect and ±100 for the full control effect; nearly all actives have a fitted effect of over 65% in size
HP1b binding inh – HP1-beta chromodomain-methylated histone interaction inhibition. P83916. AlphaScreen HP1-beta / biotin-H3K9me3 peptide binding. Potency, µM (series often up to 114 µM), for the others: top-dose activity change, negative = inhibition, hits mostly inhibitors. actives 0.56% (n = 390,000). AID 540317; also: nearly all actives have a fitted effect of over 70% in size
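HP1-beta protein (50 nM final) preincubated 30 min at room temperature with biotinylated H3(1-18)K9me3 peptide (50 nM) in PBS pH 7.4, 0.01% Tween-20, then compound added for 30 min. AlphaScreen streptavidin donor/nickel chelate acceptor beads (10 ug/mL final), 30 min dark, luminescence read.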
G9a inh – G9a (human) methyltransferase inhibition; Q96KQ7; G9a H3K9 monomethylation, AlphaScreen, 2 h; Potency, µM (doses to about 102 µM), without a hit: top-dose activity, negative = inhibition, actives largely listed as inhibitors; actives 8.8% (n = 350,000); also: % is scaled to controls: 0 for no effect and ±100 for the full control effect; nearly all actives have a fitted effect of over 75% in size
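Using a bead-based AlphaScreen, monomethylated H3K9 product from 2 h room-temperature reactions (G9a 20 nM, peptide 500 nM, SAM 20 uM) was detected with 0.5 ug/mL rabbit anti-H3K9me1 antibody.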
VDR inh – vitamin D3 receptor (human) inhibition. Potency, µM, for the others: max response, negative = inhibition, hits mostly inhibitors. actives 0.93% (n = 400,000). VDR-SRC2-3 peptide fluorescence polarization, 2 h. P11473. AID 504847; also: % is scaled to controls: 0 for no effect and ±100 for the full control effect
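The screen uses fluorescence polarization to detect compounds that interfere with recruitment of the SRC2-3 coactivator peptide to VDR; plates are read after 2 h at room temperature.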
BAZ2B block – blocks human BAZ2B; AlphaScreen BAZ2B-H3K14Ac peptide displacement; Potency, µM (doses to about 114 µM), without a hit: at the top dose activity change, negative = inhibition, most hits filed as inhibitors; actives 4.4% (n = 360,000); AID 504333; also: % is scaled to controls: 0 for no effect and ±100 for the full control effect; nearly all actives have a fitted effect of over 60% in size
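In this displacement format the biotinylated H3(5-23) peptide acetylated at Lys14 serves as ligand at 50 nM, with BAZ2B at 50 nM in PBS pH 7.4 containing 0.01% Tween-20. Donor and acceptor beads are 10 ug/mL final.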
JMJD2A Tudor inh – inhibitors of human JMJD2A Tudor domain. O75164. AlphaScreen JMJD2A-Tudor / H3K4me3 peptide binding. Potency, µM (highest dose often 114 µM), for the others: at the top dose activity change, negative = inhibition, hits mostly inhibitors. actives 4.4% (n = 390,000); also: % is scaled to controls: 0 for no effect and ±100 for the full control effect; nearly all actives have a fitted effect of over 50% in size
Active calls of the source: *; ? = inconclusive; . = not tested or not shown; [ ] = another dose, or the depositor's remark. Calls follow the shape of the dose curve; as a rule, active = well fitted curve in the direction sought with a large enough effect; inconclusive = small, poorly fitted or top-dose-only effect, or another doubt; inactive = no such curve, though single readings can be large; an effect the other way counts as inactive or inconclusive. Potency is read from the fitted curve at half-maximal effect.

SMILES | PLK1 PBD inh | HP1b binding inh | G9a inh | VDR inh | BAZ2B block | JMJD2A Tudor inh
CCOc1ccc(NC(=O)c2sc3nc(N4CCOCC4)c4c(c3c2N)CC(C)(C)OC4)cc1 | -13% | 25% | 79µM* | 2% | -3% | 10%
Cc1nc2c(C(=O)NCc3ccccc3Cl)c[nH]n2c(=O)c1Cl | 30µM* | 22% | 16µM* | -16% | 5% | -14%
CN(C)c1ccnc(Nc2ccccc2)c1C#N | -6% | 37% | -15% | -5% | -4% | -2%
Cc1cc(-c2nsc(=O)o2)c(S(C)(=O)=O)s1 | 3.8µM* | ? | 2µM* | ? | 0% | ?
O=C(Nc1nnc(-c2ccc(Cl)cc2)o1)c1ccc(N2C(=O)CCC2=O)cc1 | -1% | 19% | 43%[59 µM] | -2% | -26% | -14%
CCOC(=O)c1cc(C#N)c(SCC(=O)c2cc(C#N)c(SC)nc2C)nc1C | -6% | 22% | 45µM* | -11% | 9% | -15%
COC(=O)c1c(NC(=O)C2CCCO2)sc2c1CCC2 (stereo unspecified) | -5% | 2% | -10%[59 µM] | -7% | -4% | -17%
Cc1cc(C)c(S(=O)(=O)n2cnc3ccccc32)c(C)c1 | -7% | 37% | 89µM* | 9% | -9% | -12%
CC1(C)CC(=O)C2=C(C1)NC(Nc1nc3ccccc3o1)=NC21CCCC1 | 27µM* | -10% | 12%[59 µM] | -27% | 4% | ?
CCn1c(CN2CCCCC2)nc2cc(NC(=O)c3ccc([N+](=O)[O-])cc3)ccc21 | . | 17% | -10%[59 µM] | 0% | -5% | -17%
CC(NCc1ccccc1)C1COc2ccccc2O1 (stereo unspecified) | 3% | -56% | 32µM* | 1% | ? | 3.2µM*
CCOC(=O)c1c(C)[nH]c(C)c1C(=O)COC(=O)C1CCCN1S(=O)(=O)c1ccccc1F (stereo unspecified) | -1% | -8% | 50µM* | 12% | ? | -25%
Cc1ccc(Cc2c(C)[nH]c(=S)[nH]c2=O)cc1 | -16% | 45% | 45µM* | -16% | 7% | ?
CSc1ccc(S(=O)(=O)NCC(=O)OCC(=O)N(C)CC(=O)Nc2ccc(F)cc2)cc1[N+](=O)[O-] | 4% | 11% | . | 10% | . | -22%
COc1ccc(C2CC23N=C(c2ccccc2)OC3=O)cc1 (stereo unspecified) | 17µM* | 92% | -5%[59 µM] | ? | 4% | 15%
CCOC(=O)N1CCN(S(=O)(=O)c2ccc(C(=O)Nc3nc4c(s3)CC(C)CC4)cc2)CC1 (stereo unspecified) | -1% | 11% | -8% | 7% | -2% | -16%
O=C(NCN1C(=O)C2C3C=CC(C3)C2C1=O)Nc1nccs1 (stereo unspecified) | -8% | 24% | 1%[59 µM] | 11% | -3% | -4%
N#Cc1ccc(OCC(=O)OCC(=O)NC2CC2)cc1 | -3% | 9% | . | 5% | . | -5%
CC1=C(C(N)=O)S(=O)(=O)c2ccccc21 | 21µM* | 25% | 9% | ? | -2% | ?
CC(C)CN(CCCNC(=O)CN1C(=O)COc2ccc(S(=O)(=O)N3CCCC3)cc21)CC(C)C | 1% | 41% | -22% | -17% | 2% | -9%
O=c1c2ccccc2nc(N/N=C/c2c(O)ccc3ccccc23)n1O | 30µM* | -15% | ? | 10% | 28µM* | 50µM*
COc1cc(C2CC(=O)Oc3c2c(=O)[nH]c2ccccc32)cc(OC)c1OC (stereo unspecified) | . | 44% | -45%[59 µM] | -18% | -18% | 1%
COc1ccc(C(=O)Nc2ccc3c(c2)CCCN3S(=O)(=O)c2ccc(C)cc2)c(OC)c1 | . | 38% | 18%[59 µM] | 9% | -16% | 1%
O=C(C(=O)N1CCN(C/C=C/c2ccccc2)CC1)c1ccccc1 | -7% | . | . | . | . | .
Cc1cc2cc(CCNC(=O)c3ccc(Br)o3)c(=O)[nH]c2cc1C | -16% | 32% | 18µM* | -13% | -23% | -22%
SMILES | PLK1 PBD inh | HP1b binding inh | G9a inh | VDR inh | BAZ2B block | JMJD2A Tudor inh
COc1ccc(NC(=O)CSc2nc3ccc(Nc4nc(N5CCOCC5)nc(N5CCOCC5)n4)cc3s2)cc1 | 4% | 58% | ? | -7% | -7% | -12%
COC(=O)c1ccccc1NC(=S)NC(NC(=O)c1ccco1)C(Cl)(Cl)Cl (stereo unspecified) | -26% | -5% | 2.2µM* | -4% | -3% | -32%
Cc1cccc(CNc2ncncc2-c2cccc(C#N)c2)c1 | . | . | . | -17% | . | .
Cc1ccc(NC(=O)Cc2csc(C)n2)c(C)c1 | . | 26% | 10%[59 µM] | -11% | 3% | -10%
Cc1cccc(OCCCC(=O)N2CCCc3ccccc32)c1C | -2% | 120% | 82%[59 µM] | -8% | 113% | 82%
CSc1nc(NCCCN(C)C)c2c3c(sc2n1)CN(C)CC3 | . | . | 50µM* | . | -6% | .
O=C(NCc1ccc(Cl)cc1Cl)Nc1nc([C@@H]2O[C@H](CO)[C@@H](O)[C@H](O)[C@H]2O)cs1 | 3% | . | . | . | . | .
COC(=O)c1ccccc1S(=O)(=O)Nc1ccc2cn[nH]c2c1 | -7% | 49% | 45µM* | 7% | -3% | 0%
CCOc1ccc(Oc2ccc(S(=O)(=O)N3CCOCC3)cc2N)cc1 | -5% | 13% | -4% | -6% | . | -29%
CCC1C(=O)Nc2ccccc2N1C(=O)c1ccc(Cl)nc1 (stereo unspecified) | -7% | 21% | 31% | 4% | 5% | 100µM*
O=C(O)COc1ccccc1/C=C1\SC(=S)N(/N=C/c2ccccc2O)C1=O | 21µM* | -35% | 11%[2.33 µM] | ? | 56µM* | ?
CCCCOc1cccc(C(=O)O)c1 | -8% | 34% | -2%[12.7 µM] | -1% | -38% | -24%
Cc1c(CC(=O)O)c(=O)oc2c(C)c(OCc3ccccc3Br)ccc12 | -26% | 27% | -10% | 1% | 50µM* | ?
CN1/C(=C\C(=S)NC(=O)c2ccc([N+](=O)[O-])cc2)C(C)(C)c2ccccc21 | -5% | ? | 45µM* | -15% | ? | 50µM*
COc1ccccc1NC(=O)O/N=C(\N)c1ccccc1 | 11µM* | -6% | ? | ? | 3% | -18%[11.4 µM]
O=C(O)Cn1c(C(=O)Nc2nc(-c3ccccc3Cl)cs2)cc2ccccc21 | . | . | -27%[12.7 µM] | 56µM* | . | .
C=CCn1c(C)cc(C(=O)CSc2nc3ccccc3[nH]2)c1C | -3% | -13% | ? | -1% | ? | ?
COc1ccc(C2=CC(c3ccc(OC)c(OC)c3)NC(=S)N2)cc1 (stereo unspecified) | ? | 58% | 32µM* | -1% | -27% | -7%
CCOc1ccc(NC(=O)c2cc(C)nc3c2c(C)nn3-c2ccc(C)cc2)cc1 | . | 78% | 1%[59 µM] | 5% | 57%[57.1 µM] | -7%
N#CCCN1CCN(C(CNS(=O)(=O)c2ccc(Cl)cc2)c2ccccc2)CC1 (stereo unspecified) | -5% | 21% | ? | -3% | 14% | -7%

Source: PubChem
